This is an account of results in the supplement of paper PMC10037445.

Whole data set: some 2,900 compounds, median “NF-kB SEAP reporter activity, fold change vs agonist alone” near 0.99, cut for the highest 2% near 2.6. Only a selection was taken, and the highest values are over-represented in it overall.

For assay [1], the system named is RAW-Dual. In words: NF-kB SEAP reporter activity, fold change vs agonist alone; higher = enhanced NF-kB activity. The settings on record: library stock concentration (final ~1000-fold dilution): 10 mM. In outline: (§1)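 RAW-Dual macrophages (50,000 cells/well in DMEM, 384-well plates) received 50 nL of library stock by pin tool, then a PRR agonist 1 h later, and were kept at 37 °C, 5% CO2. After 20 hours, supernatant was read for IRF by QuantiLuc luminescence and for NF-κB by QuantiBlue absorbance at 620 nm. Reporter activity is fold change over agonist-alone wells. Cytotoxic wells had IncuCyte confluency below 70% of agonist controls in both mask sets.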

For assay [2], the system named is RAW-Dual. Put plainly: NF-kB SEAP reporter activity, fold change vs agonist alone; cytotoxicity flag (confluency mask): not cytotoxic; higher = enhanced NF-kB activity. The gist of the method:
as §1

Assay [3] deals with RAW-Dual. In words: NF-kB SEAP reporter activity, fold change vs agonist alone; cytotoxicity flag (confluency mask): cytotoxic (confluency <70% of control); higher = enhanced NF-kB activity. In outline:
as §1

[4] abbreviates: cytotoxicity flag (confluency mask): not cytotoxic, agonist: Imiquimod (TLR7) […].
[5] abbreviates: cytotoxicity flag (confluency mask): not cytotoxic, agonist: MPLA (TLR4) […].
Setting [6] is: agonist: ODN 1826 (TLR9) 0.5 ug/mL.
The mark [7] stands for this setting: agonist: Pam2CSK4 (TLR2/6) 0.1 ug/mL.
The mark [8] stands for this setting: agonist: Pam3CSK4 (TLR2/1) 0.1 ug/mL.

As for `CNC(C)C(=O)NC1CN(C(=O)CC(C)C)CCC2CCC(C(=O)NC(c3ccccc3)c3ccccc3)N2C1=O` (stereo not drawn), the figures for the “NF-kB SEAP reporter activity” value in the assay with RAW-Dual [1] (setting [4]) and with RAW-Dual [1] (setting [5]) were 0.948 and 0.82, respectively.
Turning to `CNC(C)C(=O)NC1CN(C(=O)CC(C)C)CCC2CCC(C(=O)NC(c3ccccc3)c3ccccc3)N2C1=O` (stereo not drawn) (library stock concentration (final ~1000-fold dilution): 10 mM), the “NF-kB SEAP reporter activity” value with RAW-Dual [2] (agonist: LPS (TLR4) 0.1 ug/mL) came out at 0.854; in the assay with RAW-Dual [2] (setting [6]) it was 1.1; in the assay on RAW-Dual [2] (setting [7]), 0.925; in the assay with RAW-Dual [2] (setting [8]), 1.08.
The corresponding values for `Nc1ccc(-c2cccc(C(=O)Nc3cnc4nc(N5CCOCC5)oc4c3)n2)cn1` (library stock concentration (final ~1000-fold dilution): 10 mM) are 1.43, 1.01, 0.911 and 1.33.
In the case of `N#Cc1cccc(-c2c[nH]c3ncnc(N4CCOCC4)c23)c1`, the “NF-kB SEAP reporter activity” value with RAW-Dual [1] (setting [4]) is 1.01; in the assay with RAW-Dual [1] (setting [5]), 0.873.
Take `Nc1ccc(C(=O)Nc2cccc(-c3nc(N4CCOCC4)c4oc5ncccc5c4n3)c2)cn1`: the figures for the “NF-kB SEAP reporter activity” value in the assay on RAW-Dual [1] (setting [4]) and in the assay on RAW-Dual [1] (setting [5]) were 1.77 and 2.3, respectively.
In the case of `Cc1csc(-c2nc[nH]c2-c2ccc3ncsc3c2)n1.Cl`, the “NF-kB SEAP reporter activity” value in the assay with RAW-Dual [1] (setting [4]) was found to be 0.927; in the assay on RAW-Dual [1] (setting [5]) it was 1.34.
Regarding `Cc1csc(-c2nc[nH]c2-c2ccc3ncsc3c2)n1.Cl` (library stock concentration (final ~1000-fold dilution): 10 mM), the “NF-kB SEAP reporter activity” value in the assay with RAW-Dual [2] (agonist: LPS (TLR4) 0.1 ug/mL) is 2.26; in the assay with RAW-Dual [2] (setting [6]), 1.18; in the assay on RAW-Dual [2] (setting [7]) it was 1.24; with RAW-Dual [2] (setting [8]) it was 1.47.
For `CC(Oc1cc(-n2cnc3ccc(CN4CCN(C)CC4)cc32)sc1C(N)=O)c1ccccc1C(F)(F)F` (stereo not drawn) (library stock concentration (final ~1000-fold dilution): 10 mM), the “NF-kB SEAP reporter activity” value in the assay with RAW-Dual [2] (agonist: LPS (TLR4) 0.1 ug/mL) was 1.15; in the assay with RAW-Dual [2] (setting [6]) it was 0.967; in the assay with RAW-Dual [2] (setting [7]), 0.97; with RAW-Dual [2] (setting [8]) it was 0.799.
For `Oc1cccc(-c2nc(N3CCOCC3)c3oc4ncccc4c3n2)c1`, the “NF-kB SEAP reporter activity” value in the assay with RAW-Dual [1] (setting [4]) was 2.46; with RAW-Dual [1] (setting [5]), 2.44.
`CC(Oc1cc(-n2cnc3ccc(CN4CCN(C)CC4)cc32)sc1C(N)=O)c1ccccc1C(F)(F)F` (stereo not drawn): the “NF-kB SEAP reporter activity” value in the assay with RAW-Dual [1] (setting [4]) worked out at 0.909; in the assay on RAW-Dual [1] (setting [5]) it was 0.993.
The corresponding values for `N#C/C(C(=O)c1ccc(Cl)cc1Cl)=C1\NC(=O)c2ccccc2N1` are 0.86 and 1.11.
As for `N#C/C(C(=O)c1ccc(Cl)cc1Cl)=C1\NC(=O)c2ccccc2N1` (library stock concentration (final ~1000-fold dilution): 10 mM), the “NF-kB SEAP reporter activity” value with RAW-Dual [2] (agonist: LPS (TLR4) 0.1 ug/mL) came to 1.13; in the assay on RAW-Dual [2] (setting [6]), 0.982; with RAW-Dual [2] (setting [7]), 0.65; in the assay with RAW-Dual [2] (setting [8]) it was 0.693.
Taken in the same sequence, the figures for `CC1OC(OC2C(Oc3cc(O)c4c(c3)OC(c3ccc(O)cc3)CC4=O)OC(CO)C(O)C2O)C(O)C(O)C1O` (stereo not drawn) (library stock concentration (final ~1000-fold dilution): 10 mM) were 0.935, 1.04, 1.17 and 1.13.
As for `Nc1ccc(-c2cccc(C(=O)Nc3cnc4nc(N5CCOCC5)oc4c3)n2)cn1`, the “NF-kB SEAP reporter activity” value in the assay with RAW-Dual [1] (setting [4]) amounted to 1.04; in the assay on RAW-Dual [1] (setting [5]), 1.08.
As for `Oc1cccc(-c2nc(N3CCOCC3)c3oc4ncccc4c3n2)c1` (library stock concentration (final ~1000-fold dilution): 10 mM), the “NF-kB SEAP reporter activity” value came to 4.71 in the assay with RAW-Dual [2] (agonist: LPS (TLR4) 0.1 ug/mL), 0.369 in the assay on RAW-Dual [2] (setting [6]), 0.849 in the assay with RAW-Dual [2] (setting [7]) and 1.34 in the assay with RAW-Dual [2] (setting [8]).
In the case of `Nc1ccc(C(=O)Nc2cccc(-c3nc(N4CCOCC4)c4oc5ncccc5c4n3)c2)cn1` (library stock concentration (final ~1000-fold dilution): 10 mM), the “NF-kB SEAP reporter activity” value in the assay on RAW-Dual [2] (agonist: LPS (TLR4) 0.1 ug/mL) came to 2.62; with RAW-Dual [2] (setting [6]) it was 0.304; with RAW-Dual [2] (setting [7]) it was 0.638; with RAW-Dual [2] (setting [8]) it was 0.805.
As to `CC1OC(OC2C(Oc3cc(O)c4c(c3)OC(c3ccc(O)cc3)CC4=O)OC(CO)C(O)C2O)C(O)C(O)C1O` (stereo not drawn), the “NF-kB SEAP reporter activity” value in the assay with RAW-Dual [1] (setting [4]) worked out at 0.993; in the assay on RAW-Dual [1] (setting [5]) it was 1.05.
Take `COc1ccc(C[C@@H]2c3cc(Oc4cc(C[C@@H]5c6cc(OC)c(OC)cc6CCN5C)ccc4O)c(OC)cc3CCN2C)cc1` (library stock concentration (final ~1000-fold dilution): 10 mM): the “NF-kB SEAP reporter activity” value stood at 1.06 in the assay with RAW-Dual [2] (agonist: LPS (TLR4) 0.1 ug/mL), 0.182 in the assay with RAW-Dual [2] (setting [6]), 0.121 in the assay on RAW-Dual [2] (setting [7]) and 0.622 with RAW-Dual [2] (setting [8]).
Turning to `CCn1c(-c2nonc2N)nc2cnc(Oc3cccc(NC(=O)c4ccc(OCCN5CCOCC5)cc4)c3)cc21.Cl`, the “NF-kB SEAP reporter activity” value was determined as 1.48 with RAW-Dual [1] (setting [4]) and 1.41 with RAW-Dual [1] (setting [5]).
For the compound `CC1(C)OCCn2c1nc1c(N3CCOCC3)nc(-c3cnc(N)nc3)nc12` (library stock concentration (final ~1000-fold dilution): 10 mM), the “NF-kB SEAP reporter activity” value is 1.42 in the assay on RAW-Dual [2] (agonist: LPS (TLR4) 0.1 ug/mL), 0.768 in the assay on RAW-Dual [2] (setting [6]), 0.464 in the assay with RAW-Dual [2] (setting [7]) and 0.544 in the assay on RAW-Dual [2] (setting [8]).
As for `N#Cc1cccc(-c2c[nH]c3ncnc(N4CCOCC4)c23)c1` (library stock concentration (final ~1000-fold dilution): 10 mM), the “NF-kB SEAP reporter activity” value in the assay on RAW-Dual [2] (agonist: LPS (TLR4) 0.1 ug/mL) stood at 0.963; with RAW-Dual [2] (setting [6]) it was 0.792; in the assay on RAW-Dual [2] (setting [7]) it was 0.588; in the assay with RAW-Dual [2] (setting [8]), 0.962.
Turning to `CC1(C)OCCn2c1nc1c(N3CCOCC3)nc(-c3cnc(N)nc3)nc12`, the “NF-kB SEAP reporter activity” value with RAW-Dual [1] (setting [4]) amounted to 1.02; in the assay with RAW-Dual [1] (setting [5]), 1.07.
For `CCn1c(-c2nonc2N)nc2cnc(Oc3cccc(NC(=O)c4ccc(OCCN5CCOCC5)cc4)c3)cc21.Cl` (library stock concentration (final ~1000-fold dilution): 10 mM), the “NF-kB SEAP reporter activity” value was determined as 1.31 with RAW-Dual [2] (agonist: LPS (TLR4) 0.1 ug/mL), 0.288 in the assay with RAW-Dual [2] (setting [6]), 1.12 in the assay on RAW-Dual [2] (setting [7]) and 1.56 with RAW-Dual [2] (setting [8]).
For `COc1ccc(C[C@@H]2c3cc(Oc4cc(C[C@@H]5c6cc(OC)c(OC)cc6CCN5C)ccc4O)c(OC)cc3CCN2C)cc1`, the “NF-kB SEAP reporter activity” value with RAW-Dual [1] (setting [4]) was found to be 0.915; in the assay with RAW-Dual [1] (setting [5]), 1.09.
The corresponding values for `Oc1ccc(-c2nc(-c3ccc(F)cc3)c(-c3ccncc3)[nH]2)cc1` are 1.92 and 1.84.
As for `Oc1ccc(-c2nc(-c3ccc(F)cc3)c(-c3ccncc3)[nH]2)cc1` (library stock concentration (final ~1000-fold dilution): 10 mM), the “NF-kB SEAP reporter activity” value in the assay with RAW-Dual [2] (agonist: LPS (TLR4) 0.1 ug/mL) amounted to 2.59; in the assay on RAW-Dual [2] (setting [6]), 0.851; in the assay on RAW-Dual [2] (setting [7]), 1.01; with RAW-Dual [2] (setting [8]) it was 1.2.
Consider `COc1cc2nc(N3CCCN(C)CC3)nc(NC3CCN(Cc4ccccc4)CC3)c2cc1OC.Cl.Cl.Cl` (library stock concentration (final ~1000-fold dilution): 10 mM), for which the “NF-kB SEAP reporter activity” value in the assay on RAW-Dual [3] (agonist: LPS (TLR4) 0.1 ug/mL) turned out to be 0.248; in the assay on RAW-Dual [3] (setting [6]) it was 0.189; with RAW-Dual [3] (setting [7]), 0.092; with RAW-Dual [3] (setting [8]), 0.13.
`COc1cc2nc(N3CCCN(C)CC3)nc(NC3CCN(Cc4ccccc4)CC3)c2cc1OC.Cl.Cl.Cl`: the “NF-kB SEAP reporter activity” value in the assay on RAW-Dual [1] (cytotoxicity flag (confluency mask): cytotoxic (confluency <70% of control), agonist: Imiquimod (TLR7) […]) turned out to be 0.133; with RAW-Dual [1] (cytotoxicity flag (confluency mask): cytotoxic (confluency <70% of control), agonist: MPLA (TLR4) […]), 0.247.
As to `CC(=O)OC1(C(C)=O)CCC2C3C=C(Cl)C4=CC(=O)CCC4(C)C3CCC21C` (stereo not drawn) (library stock concentration (final ~1000-fold dilution): 10 mM), the “NF-kB SEAP reporter activity” value stood at 1.21 in the assay with RAW-Dual [2] (agonist: LPS (TLR4) 0.1 ug/mL), 1.14 in the assay on RAW-Dual [2] (setting [6]), 1.08 in the assay on RAW-Dual [2] (setting [7]) and 1.16 with RAW-Dual [2] (setting [8]).
